Assay outcomes from PubChem BioAssay.
Pf growth 48h – Primary qHTS for delayed death inhibitors of the malarial parasite plastid, 48 hour incubation | P. falciparum luciferase growth in erythrocytes, 48 h | 310,000 tested, 5.9% active | AID 504832, 2011 | Potency, µM (series often up to 28.7 µM), for the others: at the highest dose activity change, negative = inhibition, actives largely listed as inhibitors; note: % is set by controls: 0 for no effect and ±100 for the full control effect
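Luciferase-expressing parasites in RBCs, 2% Hct / 0.1% parasitemia final; RPMI 1640 + 0.5% Albumax; 37 C, 5% CO2, one generation; luminescence read-out, lower signal = inhibition.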
Pf growth 96h – Primary qHTS for delayed death inhibitors of the malarial parasite plastid, 96 hour incubation | P. falciparum luciferase reporter growth, 96 h | Potency, µM (doses to about 28.7 µM), inactives show at the highest dose activity change, negative = inhibition, most hits filed as inhibitors | 320,000 tested, 6.9% active; note: % is set by controls: 0 for no effect and ±100 for the full control effect
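Parasite growth measured via integrated firefly luciferase reporter in P. falciparum. Infected erythrocytes at 2% hematocrit, 0.05% parasitemia final were treated 96 hours at 37 C under 5% CO2, and luminescence was read.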
AmpC inh detg – qHTS Inhibitors of AmpC Beta-Lactamase (assay with detergent). Potency, µM (top dose mostly 114 µM), inactives show at the top dose activity change, negative = inhibition, usual class: inhibitors. 370,000 tested, 0.041% active. AID 485294, 2010. P00811. AmpC hydrolysis of nitrocefin, absorbance 480 nm, 0.01% Triton;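 note: 0% = no-compound wells and -100% = no-enzyme wells; nearly all actives have a fitted effect of over 25% in size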
Target sequence (P00811 whole entry, looked up): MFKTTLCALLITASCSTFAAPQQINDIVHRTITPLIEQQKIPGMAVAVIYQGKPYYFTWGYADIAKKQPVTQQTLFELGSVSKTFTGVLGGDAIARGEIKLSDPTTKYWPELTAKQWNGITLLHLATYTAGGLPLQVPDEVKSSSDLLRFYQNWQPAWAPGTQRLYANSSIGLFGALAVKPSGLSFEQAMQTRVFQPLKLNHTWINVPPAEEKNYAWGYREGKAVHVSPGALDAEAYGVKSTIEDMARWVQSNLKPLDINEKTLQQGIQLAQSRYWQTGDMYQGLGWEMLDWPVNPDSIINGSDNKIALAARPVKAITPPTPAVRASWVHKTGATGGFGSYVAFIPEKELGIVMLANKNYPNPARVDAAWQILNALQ
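AmpC (5.3 nM in the dispensed reagent) in 20 mM phosphate pH 7.0 with 0.01% (detergent screen) or 0.0001% Triton X-100 was preincubated with compounds for 15 min at room temperature. Nitrocefin was then added from an 800 uM solution, and hydrolysis was followed at 480 nm.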
AmpC no deterg – qHTS Inhibitors of AmpC Beta-Lactamase (assay without detergent). P00811. AmpC nitrocefin hydrolysis, absorbance 480 nm, 0.0001% Triton. Potency, µM (titrated, usually from 57.1 µM), for the others: at the highest dose activity change, negative = inhibition, hits mostly inhibitors. 330,000 tested, 0.52% active. AID 485341, 2010;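 note: plate controls were no compound for no effect and no enzyme for full effect; nearly all actives have a fitted effect of over 20% in size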
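AmpC (5.3 nM in the dispensed reagent) in 20 mM phosphate pH 7.0 with 0.01% (detergent screen) or 0.0001% Triton X-100 was preincubated with compounds for 15 min at room temperature. Nitrocefin was then added from an 800 uM solution, and hydrolysis was followed at 480 nm.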
SARS PLpro yeast – qHTS of Yeast-based Assay for SARS-CoV PLP; S. cerevisiae expressing SARS-CoV PLpro, growth rescue; Potency, µM (highest dose often 32.9 µM), without a hit: top-dose activity, positive = growth rescue, actives largely listed as activators; 330,000 tested, 0.19% active; AID 485353, 2010; calls by dose curve; note: 0% is about no effect; nearly all actives have a fitted effect of over 55% in size
Sm TGR inh – qHTS Assay for the Inhibitors of Schistosoma Mansoni Peroxiredoxins; Schistosoma mansoni thioredoxin glutathione reductase (TGR), Q962Y6; Potency, µM (series often up to 114 µM), for the others: top-dose activity change, negative = inhibition, usual class: inhibitors; purified TGR, DTNB reduction, TNB absorbance 405 nm; AID 485364, 2010; 360,000 tested, 3% active; note: % is set by controls: 0 for no effect and ±100 for the full control effect; nearly all actives have a fitted effect of over 60% in size
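TGR 20 nM + NADPH 100 uM (dispensed conc.), cpd preinc 15 min RT; start with NADPH (500 uM addition) then DTNB (15 mM addition). Kinetic TNB absorbance, 405 nm filter. Four-parameter Hill fit across titration.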
* marks the source's active call; other numbers are inactive results. In the library only some 12% were active in any assay of this set; here they are far more common. Unless noted, calls come from the whole dose curve; as a rule, active = well fitted curve in the direction sought with a large enough effect; inconclusive = small, poorly fitted or top-dose-only effect, or another doubt; inactive = no such curve, though single readings can be large; an effect the other way counts as inactive or inconclusive. Potency is the fitted concentration of half-maximal effect.

What do the screens show for `OC(c1ccccc1)C1CN(Cc2ccccc2)CCC1(O)c1ccccc1` (configuration not stated)?
Pf growth 48h: 0.74µM*; Pf growth 96h: -2%; AmpC inh detg: inconclusive; AmpC no deterg: -31%; SARS PLpro yeast: 1%; Sm TGR inh: 20µM*

How did CCc1ccc(C2c3c(-c4ccccc4O)n[nH]c3C(=O)N2Cc2cccnc2)cc1 (configuration not stated) do in these assays?
AmpC inh detg: 21%; Sm TGR inh: 0%

Results for Cc1cc2c3c(c1)C(C)(c1ccccc1)CC(C)(C)N3C(=O)C21C(C#N)=C(N)OC2=C1C(=O)CC(C)(C)C2 (configuration not stated) ?
Pf growth 96h: 1.9µM*; AmpC inh detg: -9%; AmpC no deterg: 134%; SARS PLpro yeast: -20%; Sm TGR inh: -7%

Results for Cc1ccc([N+](=O)[O-])c(NC2OC(CO)C(O)C2O)c1 (configuration not stated) ?
Pf growth 48h: -18%; Pf growth 96h: 5.2µM*; AmpC inh detg: -1%; AmpC no deterg: 1%; SARS PLpro yeast: 3%; Sm TGR inh: -5%

How did COc1ccc(CNCCC(c2ccc(OC)cc2)c2ccccc2OC)cc1 (configuration not stated) do in these assays?
Pf growth 48h: inconclusive; Pf growth 96h: inconclusive; AmpC inh detg: -2%; AmpC no deterg: 1%; SARS PLpro yeast: -2%; Sm TGR inh: -21%

Results for CCOc1ccc(-n2c(=O)c3sccc3n(CC(=O)NCCc3ccc(OC)c(OC)c3)c2=O)cc1 ?
Pf growth 48h: 16%; Pf growth 96h: 19%; AmpC inh detg: inconclusive; AmpC no deterg: -24%; SARS PLpro yeast: 1%; Sm TGR inh: -10%

How did CN(C(=O)COC(=O)COc1ccc(Cl)cc1Cl)c1c(N)n(Cc2ccccc2)c(=O)[nH]c1=O do in these assays?
Pf growth 48h: inconclusive; Pf growth 96h: 17%; AmpC inh detg: inconclusive; AmpC no deterg: -28%; SARS PLpro yeast: -1%; Sm TGR inh: 1%

What do the screens show for `COc1ccc(OC)c(NC(=O)c2cc(S(=O)(=O)NCc3ccco3)ccc2F)c1`?
Pf growth 48h: 0%; Pf growth 96h: 1.2µM*; AmpC inh detg: inconclusive; AmpC no deterg: -24%; SARS PLpro yeast: -4%; Sm TGR inh: 1%

How did COc1ccc(C(=O)NNC(=O)c2ccccc2[N+](=O)[O-])cc1 do in these assays?
Pf growth 48h: 122%; Pf growth 96h: 13µM*; AmpC inh detg: 3%; AmpC no deterg: -8%; SARS PLpro yeast: 4%; Sm TGR inh: 3%

Results for COc1cc(NC(=O)c2cc([N+](=O)[O-])ccc2NC(=O)CNC2CCCCC2)cc(OC)c1 ?
Pf growth 48h: 0.83µM*; Pf growth 96h: 12%; AmpC inh detg: inconclusive; AmpC no deterg: -32%; SARS PLpro yeast: 0%; Sm TGR inh: 5%

What do the screens show for `CCc1ccc(OCC(=O)N2CCN(c3ccccc3F)CC2)cc1`?
Pf growth 48h: 17%; Pf growth 96h: 6.6µM*; AmpC inh detg: 5%; AmpC no deterg: 29%; SARS PLpro yeast: 0%; Sm TGR inh: 6%

Results for CC(C)C[C@@H](NC(=O)[C@H](Cc1ccccc1)NC(=O)c1cnccn1)B(O)O ?
Pf growth 48h: 0.067µM*; Pf growth 96h: 0.03µM*

What do the screens show for `Cc1ccc(S(=O)(=O)c2c(N)n(CCCO)c3nc4ccccc4nc23)cc1`?
Pf growth 96h: inconclusive; AmpC inh detg: -13%; AmpC no deterg: 11%; SARS PLpro yeast: 3%; Sm TGR inh: 0%
